Compounds without any hit were thinned out: in the full panel of roughly 83,000, 20% have a hit.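 A percent growth of 40 corresponds to 60% growth inhibition; 0 means no net growth; -100 means all cells died. Active threshold: below 10.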 Unmarked numbers belong to inactive results. Calls of active or inactive are those of the source.
What was measured:
Assay in all cases: NCI-60 one-dose screen, 48 h (100 = growth as untreated, 0 = no growth, -100 = all killed)
Conditions in all cases: 10 µM unless noted
NCI-H23 lung = test system: NCI-H23 lung
NCI-H322M lung = test system: NCI-H322M lung
HOP-62 NSCLC = test system: HOP-62 NSCLC
NCI-H460 lung = test system: NCI-H460 lung
HOP-92 NSCLC = test system: HOP-92 NSCLC
NCI-H522 lung = test system: NCI-H522 lung
A549/ATCC NSCLC = test system: A549/ATCC NSCLC
786-0 renal = test system: 786-0 renal
COLO 205 colon = test system: COLO 205 colon
DU-145 prostate = test system: DU-145 prostate
K-562 leukemia = test system: K-562 leukemia
MALME-3M melanoma = test system: MALME-3M melanoma
MDA-MB-231 breast = test system: MDA-MB-231 breast
RXF 393 renal = test system: RXF 393 renal
SF-268 CNS = test system: SF-268 CNS
SF-295 CNS = test system: SF-295 CNS
SF-539 CNS = test system: SF-539 CNS
UACC-257 melanoma = test system: UACC-257 melanoma
M14 melanoma = test system: M14 melanoma
HCT-15 colon = test system: HCT-15 colon

Row | Compound | growth (NCI-H23 lung) | growth (NCI-H322M lung) | growth (HOP-62 NSCLC) | growth (NCI-H460 lung) | growth (HOP-92 NSCLC) | growth (NCI-H522 lung) | growth (A549/ATCC NSCLC) | growth (786-0 renal) | growth (COLO 205 colon) | growth (DU-145 prostate) | growth (K-562 leukemia) | growth (MALME-3M melanoma) | growth (MDA-MB-231 breast) | growth (RXF 393 renal) | growth (SF-268 CNS) | growth (SF-295 CNS) | growth (SF-539 CNS) | growth (UACC-257 melanoma) | growth (M14 melanoma) | growth (HCT-15 colon)
1 | Cc1c(-c2noc(-c3ccc([N+](=O)[O-])cc3)n2)no[n+]1[O-] | 86% | 88.4% | 86.1% | 103% | 85.2% | 102% | 111% | 99.5% | 113% | 99.9% | 93.7% | 99.5% | 95.4% | 102% | 92.6% | 99.9% | 97.4% | 106% | 93.8% | 93.1%
2 | COc1cc2nc(-c3cccc4cccnc34)nc(NC3CCN(Cc4ccccc4)CC3)c2cc1OC | -72.2% (active) | -71.3% (active) | -73.9% (active) | -73.6% (active) | -73.2% (active) | -52.1% (active) | -72.7% (active) | -71.4% (active) | -75.5% (active) | -93.6% (active) | -49.4% (active) | -76.6% (active) | -89.5% (active) | -79.8% (active) | -68.8% (active) | -87.2% (active) | -86.6% (active) | -62.4% (active) | -80% (active) | -80.9% (active)
3 | Cc1[nH]c2ccccc2c(=O)c1CC=C(Cl)Cl | 75.4% | -47.2% (active) | -7.31% (active) | -74% (active) | 64.5% | 65.7% | 16.9% | -80.2% (active) | 35% | -22.5% (active) | -34.6% (active) | 82.4% | 34.1% | 63.9% | 39.6% | -86.8% (active) | 58% | 99.5% | 72.7% | 3.43% (active)
4 | CCOC(=O)c1sc(-c2ccc(OS(=O)(=O)c3ccc(Br)s3)c(C=O)c2)nc1C | 11.9% | 83.8% | 19.6% | 77.6% | 26.5% | -5.7% (active) | 76.1% | 9.63% (active) | 84.8% | 21.2% | 9.45% (active) | 13.2% | 4.99% (active) | 51.7% | 16.4% | 32.8% | -5.53% (active) | 28.8% | 1.87% (active) | 1.83% (active)
5 | CCOC(=O)c1ccc2[nH]c(-c3ccccc3)cc(=O)c2c1 | 99.7% | 98.2% | 106% | 101% | 92.5% | 101% | 95.7% | 104% | 109% | 103% | 97.2% | 104% | 94.5% | 103% | 103% | 106% | 97.2% | 98.7% | 98.9% | 92.8%
6 | O=C(c1nc2ccccc2[nH]1)C1C(c2cccc([N+](=O)[O-])c2)C2CC3CCCCC3N2[C@@]12C(=O)Nc1cc(Cl)ccc12 (stereo not given in full) | 37.3% | 42.2% | 48.1% | 9.08% (active) | 16.9% | 52.4% | 17.8% | 25.6% | 12.6% | 27% | 24.2% | 29.3% | 18.6% | -52.5% (active) | 39.9% | 24.8% | 48.4% | 43.5% | 21.5% | 20.9%
7 | O=C(Nc1ncc(Cc2cccc(C(F)(F)F)c2)s1)C1COc2ccccc2O1 (stereo not given) | 88.6% | 91.2% | 92.1% | 97.7% | 72.2% | 67.8% | 74.7% | 99.2% | 104% | 105% | 63.3% | 71.8% | 95.1% | 79% | 87.6% | 86.4% | 95.8% | 88.1% | 88.5% | 72%
8 | O=c1oc2ccc(Br)cc2c(=O)n1-c1ccc(F)cc1F | 4.93% (active) | 7.55% (active) | 6.8% (active) | 5.91% (active) | -24.4% (active) | -6.16% (active) | 6.77% (active) | 4.39% (active) | 85.5% | 18% | 9.74% (active) | -22.5% (active) | 14.1% | 3.17% (active) | 12.7% | -11.1% (active) | 10.7% | -8.2% (active) | 12% | 13.6%
9 | NC(CCc1nc2ccccc2c(=O)[nH]1)C(=O)O (stereo not given) | 105% | 97.8% | 103% | 108% | 108% | 91.7% | 105% | 101% | 115% | 120% | 96.7% | 104% | 103% | 115% | 106% | 104% | 105% | 105% | 105% | 101%
10 | CC/C(=C(\CC)c1ccc(OCC[N+](C)(C)C)cc1)c1ccc(OC)cc1 | 56.7% | 99.3% | 62.4% | 40.1% | 45.3% | 32.7% | 53% | 91.1% | 6.92% (active) | 94.9% | 30.4% | 68.3% | 71.9% | 29% | 61.2% | 76.2% | 59.9% | 39% | 58.1% | 97.6%
11 | COc1cc(NC(=O)CCSc2nc3ccccc3c(=O)n2Cc2ccccc2)cc(OC)c1OC | 89.7% | 75.8% | 92.8% | 94.6% | 54.5% | 4.12% (active) | 72.7% | 83.4% | 118% | 97.5% | 81.2% | 82% | 64.9% | 92.3% | 81.9% | 75.3% | 72.9% | 89.5% | 94.7% | 92.5%
12 | COc1ccc(Cn2c(Br)c3c(c2Br)-c2nc(N)sc2CC3)cc1 | 57.3% | 66.6% | 35.5% | 15.7% | 58.5% | 2.16% (active) | 39.1% | 56.8% | 66.9% | 57% | 4.07% (active) | 21.9% | 37% | 16.3% | 45.2% | 70.3% | 39.9% | 70.4% | 13.9% | 29.9%
13 | CN(C)c1ccc(N=Cc2ccc(N3CCOCC3)cc2)cc1 | 68.5% | 106% | 87.3% | 92.3% | 100% | 42.4% | 73.7% | 101% | 3.73% (active) | 99.6% | 56.6% | 81.8% | 48.2% | 130% | 84.7% | 83.3% | 31.6% | 84.8% | 71.2% | 77.3%
14 | O=c1oc2ccc(F)cc2c(=O)n1-c1ccc(F)cc1F | 11.4% | 36.7% | 30.5% | 14.7% | -29% (active) | -8.1% (active) | 15.2% | 73.1% | 93.9% | 28.3% | 15.7% | -6.02% (active) | 51.1% | 33.5% | 15% | 37.9% | 18.5% | 17.5% | 29% | 23.3%
15 | CN(C)CCCNCc1ccc(-c2ccc(F)c(Cl)c2)o1 | 77.1% | 65% | 19.2% | -58.4% (active) | 35.7% | 19.5% | -50.5% (active) | 49.6% | -90% (active) | 19.7% | -19% (active) | -57.7% (active) | 13.4% | 16% | 53.3% | -18.3% (active) | 60.8% | -5.97% (active) | -80.9% (active) | 1.01% (active)
